Many of the other results were omitted from the sample, so hits are more common in it than they were.
ST2 inh: IL1RL1 inhibition; inhibition, % for hits at 17 µM; AID 1259354; AlphaLISA ST2-Fc/biotin-IL-33 interaction, 1 h; 78,000 compounds, 2.3% hits; Q01638; in the data active means inhibition above about 30%
Target sequence (Q01638 whole entry, looked up): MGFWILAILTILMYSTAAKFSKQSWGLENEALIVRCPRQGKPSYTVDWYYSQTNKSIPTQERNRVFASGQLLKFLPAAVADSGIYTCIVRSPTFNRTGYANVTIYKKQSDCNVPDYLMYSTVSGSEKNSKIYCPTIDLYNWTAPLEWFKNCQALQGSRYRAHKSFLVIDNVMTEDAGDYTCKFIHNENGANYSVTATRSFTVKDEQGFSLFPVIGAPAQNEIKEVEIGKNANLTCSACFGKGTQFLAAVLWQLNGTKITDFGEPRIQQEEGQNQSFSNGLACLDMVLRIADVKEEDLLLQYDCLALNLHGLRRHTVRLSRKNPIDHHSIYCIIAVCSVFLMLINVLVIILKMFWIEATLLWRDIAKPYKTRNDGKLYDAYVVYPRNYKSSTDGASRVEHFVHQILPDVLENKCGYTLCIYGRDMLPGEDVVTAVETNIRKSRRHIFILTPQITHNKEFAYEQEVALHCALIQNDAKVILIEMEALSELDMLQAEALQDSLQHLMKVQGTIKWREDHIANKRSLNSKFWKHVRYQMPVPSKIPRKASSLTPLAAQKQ
Numbers without * were called inactive; ! = repeats disagree.

Screening O=C1CSC(c2cccc(Cl)c2Cl)N1c1ccc(F)cc1 (centres undefined) returned ST2 inh inactive.
Screening O=C(Nc1cccnc1)c1sc2cccc(Cl)c2c1Cl returned ST2 inh inactive.
For COc1cccc(NC(=O)/C(C#N)=C\c2cn(Cc3cccc(C)c3)c3ccccc23)c1 the results were ST2 inh 33.0%*.
For CCCOC1CCCN(Cc2c(C(=O)N(C)CCc3ccccc3)nc3c(C)cccn23)C1 (centres undefined) the results were ST2 inh inactive.
COc1ccc(C(=O)N2c3ccc(F)cc3CCC2C)cc1 (centres undefined) was read as ST2 inh inactive.
Screening Cc1ccc(-c2cc(C(=O)O)c3cc4c(C(=O)O)cc(-c5ccc(C)o5)nc4cc3n2)o1 returned ST2 inh 91.0%*.
Cc1ccc(-c2nc(-c3ccncc3)no2)cc1C was read as ST2 inh inactive.
`COc1ccc(NS(C)(=O)=O)cc1` gave ST2 inh inactive.
Screening Cc1ccc(-c2ccc(/C=C3/NC(=O)NC3=O)o2)cc1[N+](=O)[O-] returned ST2 inh 41.0%*.
For O=C(CSc1nc2c(c(=O)n1-c1ccc(Cl)cc1)SCC2)OCc1ccccc1 the results were ST2 inh inactive.
CCN(CCn1cccn1)c1nc2nonc2nc1N1CCCC1 was read as ST2 inh inactive.
`O=C(c1ccccc1)c1ccc(N2CCCC2)c(F)c1` gave ST2 inh inactive.
`O=C(Cn1c(=O)[nH]c2ccsc2c1=O)N(Cc1ccccc1)Cc1ccccc1` gave ST2 inh inactive.
`Cc1noc([C@@H]2C[C@H](NC(=O)c3ccco3)CN2C)n1` gave ST2 inh inactive.
CCCc1noc(CN2CCCC3(CCCN(C)C3)C2)n1 (centres undefined) was read as ST2 inh inactive.
Screening COc1cccc(NC(=O)O[C@@H]2CO[C@H]3[C@@H]2OC[C@@H]3Nc2nccc(-c3ccc(-c4ccccc4)cc3)n2)c1 returned ST2 inh inactive.
For Cc1ccc(Nc2cc(C)nc(Nc3ccc(NC(=O)c4ccc(Br)cc4)cc3)n2)cc1 the results were ST2 inh inactive.
Screening Cc1nc(C(=O)NC2CC(=O)N(CCCc3ccccc3)C2)cs1 (centres undefined) returned ST2 inh inactive.
Screening COc1cc(NC(=O)N[C@H]2CO[C@H]3[C@@H]2OC[C@@H]3Nc2nccc(-c3cccs3)n2)cc(OC)c1 returned ST2 inh inactive.
`Cc1ccc(NC(=O)CC2SC(=Nc3ccccc3)NC2=O)c(C)c1` (centres undefined) gave ST2 inh inactive.
COc1ccc(C2C(C#N)=C(N)OC3=C2C(=O)CC(c2ccccc2)C3)c(OC)c1C (centres undefined) was read as ST2 inh inactive.
For CC(NC(=O)c1ccc2c(c1)OCO2)C(c1cccs1)N1CCN(Cc2ccccc2)CC1 (centres undefined) the results were ST2 inh inactive.
`O=C(CN1CCCC1)N1c2ccccc2Sc2ccc(C(F)(F)F)cc21` gave ST2 inh inactive.
Screening CN(CCNS(=O)(=O)c1cccc2cccnc12)Cc1ccccc1 returned ST2 inh inactive.
For O=C(Nc1cccc(-c2nc3ccccc3[nH]2)c1)c1ccccc1 the results were ST2 inh inactive.
N#CC1CC(c2ccccc2)=NN1c1ccccc1 (centres undefined) was read as ST2 inh 96.0%*.
For CCC(=O)Nc1c(C(=O)Nc2ccccc2F)oc2ccccc12 the results were ST2 inh inactive.
`COc1ccc(-c2cc(C(=O)Nc3sc4c(c3C#N)CCC4)no2)cc1` gave ST2 inh inactive.
Cc1ccccc1Cn1nc(C)c(NC(=O)c2cc(C(C)C)on2)c1C was read as ST2 inh inactive.
`Cc1ccc(C(=O)N[C@H]2CO[C@H]3[C@@H]2OC[C@@H]3n2nnnc2Oc2cccc(N(C)C)c2)cc1` gave ST2 inh 81.0%*.
For COc1cc(N/C=C(\C#N)c2nc(-c3cc4ccccc4oc3=O)cs2)c(OC)cc1Cl the results were ST2 inh inactive.
`Cc1ccc(C(=O)Nc2nc(-c3ccc(F)cc3)cs2)o1` gave ST2 inh inactive.
Screening CCCn1nccc1NC(=O)c1cccc(CN2C[C@@H](C)O[C@@H](C)C2)c1 returned ST2 inh inactive.
CCOC(=O)c1c(-c2ccccc2)csc1NC(=O)c1cc(C)on1 was read as ST2 inh inactive.
Screening CCNc1ccc(Br)cc1-c1nc2ccccc2n(CC)c1=O returned ST2 inh 77.0%*.
O=C(NCCNC(=O)c1ccc2c(c1)OCO2)c1ccc2c(c1)OCO2 was read as ST2 inh inactive.
`N#CC1=C(N)Oc2n[nH]c(-c3ccccc3)c2C1c1ccc([N+](=O)[O-])cc1Cl` (centres undefined) gave ST2 inh inactive.
COCCn1c(=O)[nH]c2cc(C(=O)O)ccc2c1=O was read as ST2 inh inactive.
For O=C(c1cc(-c2ccccc2)nc2ccccc12)N1CCCCCC1 the results were ST2 inh inactive.
Screening CCC1=C(c2ccc(OC)cc2)S(=O)(=O)N(CC(=O)NCc2ccco2)C1=O returned ST2 inh inactive.
Screening Cc1ccc(N2C(=O)C(N3C(=O)c4ccccc4C3=O)C2c2ccc(N(C)C)cc2)cc1F (centres undefined) returned ST2 inh 31.0%*!.
`CN(C(=O)N1CCN(C(=O)N(C)c2ccccc2)CC1)c1ccccc1` gave ST2 inh inactive.
Screening Cc1ccc(N=Cc2cc(C)cc([N+](=O)[O-])c2O)c(Cl)c1 returned ST2 inh 30.0%*.
Cc1ccc(C(=O)CN2C3=NCCCN3c3ccccc32)cc1 was read as ST2 inh inactive.
COc1ccc(C(=O)N(Cc2ccccc2)Cc2ccccc2)cc1OC was read as ST2 inh inactive.
For O=C1C[C@H]2CC[C@@H](CN1)N2C(=O)Cc1ccc(NC(=O)C2CC2)cc1 the results were ST2 inh 43.0%*.
`COc1cc(C(C[N+](=O)[O-])c2c(C)[nH]c3ccccc23)ccc1O` (centres undefined) gave ST2 inh inactive.
Screening COc1ccccc1C(=O)Nc1cccc(-c2nc3ncccc3o2)c1 returned ST2 inh inactive.
CCN1CCc2c(sc(NC(=O)COc3ccccc3)c2C(=O)OC)C1 was read as ST2 inh inactive.
`COc1ccc(NC(=O)c2ccc(-c3ccccc3)cc2)c([N+](=O)[O-])c1` gave ST2 inh inactive.
`O[C@H]1[C@H](NCc2ccc(-c3ccccc3)cc2)[C@H]2CO[C@H](O2)[C@@H]1Oc1ccccc1` gave ST2 inh inactive.
Screening Nc1ccc(-c2nc3ccc(-c4nc5ccc(N)cc5[nH]4)cc3[nH]2)cc1 returned ST2 inh 35.0%*!.
For CCOC(=O)c1c(NC(=O)c2ccc(C(C)(C)C)cc2)sc(C)c1C the results were ST2 inh inactive.
For O=C(NCCCc1ccccc1)C1CC12CCN(C(=O)c1cccc(-c3ccccc3F)c1)CC2 (centres undefined) the results were ST2 inh inactive.
`O=[N+]([O-])c1ccc(N2CCOCC2)cc1NCCCO` gave ST2 inh inactive.
Screening COc1ccc(CC(=O)N2CCC3(CC2)CC3C(=O)NCCCc2ccccc2)cc1OC (centres undefined) returned ST2 inh inactive.
`O=C(Nc1ccc(F)c(F)c1)c1cnccn1` gave ST2 inh inactive.
For O=C1Nc2ccc(Br)cc2C(=O)N2CCN(C(=O)c3cccc(F)c3)C[C@H]12 the results were ST2 inh 37.0%*.

Source: PubChem BioAssay (Paczesny and Yang Labs, IUPUI and University of Michigan)
